Results published in PubChem BioAssay.
Calls of active or inactive are those of the source. Unless noted, the rule behind the calls is not given here.

Key:
[1] = resazurin metabolic signal in HepG2 cells – cell-based, resazurin fluorescence, 24 h, PK04 Diversity Set, profiling panel (AID 1172); conditions: HepG2 viability, higher = more signal
[2] = budding yeast growth changes without added modifier – OD600, strain BY4716, 24 h, basal condition, primary screen (AID 1173); conditions: S. cerevisiae BY4716 growth, OD600, 24 h; higher = more signal, called active from +8 up or from −8 down
[3] = viability profiling in MM1S myeloma cells – cell-based, resazurin fluorescence, basal, 24 h, PK04 Diversity Set, profiling panel (AID 1174); conditions: higher = more signal, called active from +8 up or from −8 down;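 note: MM1S multiple myeloma cell line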
[4] = biological target: Dihydroorotate dehydrogenase (quinone), mitochondrial (Plasmodium falciparum (isolate 3D7)) (UniProt Q08210); experiment: inhibition of P. falciparum DHODH – biochemical, C-terminal His tag, absorbance 600 nm, primary screen (AID 1175); conditions: PfDHODH enzyme, DCIP absorbance 600 nm; higher = more signal, called active from +8 up or from −8 down;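 note: recombinant parasite enzyme with a five histidine tag at its C terminus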
[5] = inhibition of PAO1 biofilm formation – strain PAO1, LB-PBS medium, absorbance 600 nm, primary screen (AID 1176); conditions: P. aeruginosa PAO1 growth/biofilm, A600, 12 h; higher = more signal
[6] = growth modulation of vineyard yeast isolate – strain RM11-1a, OD600, basal, 24 h, primary screen (AID 1177);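 note: cultures grown under basal conditions with no added stressor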; conditions: S. cerevisiae RM11-1a growth, OD600, 24 h; higher = more signal, called active from +8 up or from −8 down
[7] = growth of efflux-deficient E. coli DRC39 – strain DRC39, OD650, 24 h, E. coli filamentation inducers, primary screen (AID 1178);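 note: growth measured as culture turbidity by optical density at 650 nm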; conditions: E. coli DRC39 acrAB, higher = more signal, called active from +8 up or from −8 down
[8] = growth of efflux-deficient E. coli DRC39 – strain DRC39, OD650, 48 h, E. coli filamentation inducers, primary screen (AID 1179);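 note: screen aims at cell division blockers that make cells filament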; conditions: E. coli DRC39 delta-acrAB growth, higher = more signal, called active from +8 up or from −8 down
[9] = viability profiling in RPMI8226 myeloma cells – cell-based, resazurin fluorescence, basal, 24 h, PK04 Diversity Set, profiling panel (AID 1180); conditions: higher = more signal;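 note: RPMI8826 multiple myeloma cell line at 5000 cells per well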
[10] = biological target: E3 ubiquitin-protein ligase XIAP (Homo sapiens) (UniProt P98170); experiment: small molecules binding XIAP protein – biophysical, small-molecule microarray, fluorescence 635 nm, primary screen (AID 1181); conditions: higher = more signal;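 note: score merges 667 nm emission and signal to noise over triplicate slides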
[11] = tested on: XIP peptide (Xip251-270) binding; experiment: XIP fragment 251-270 binding compounds – biochemical, small-molecule microarray, fluorescence 635/667 nm, 0.1 µg/mL protein, primary screen (AID 1182); conditions: fluorescent protein binding, 635 nm, higher = more signal, called active from +8 up or from −8 down
[12] = tested on: XIP peptide (Xip251-270); experiment: compounds binding XIP fragment 251-270 – biochemical, small-molecule microarray, fluorescence 635/667 nm, 0.5 µg/mL protein, primary screen (AID 1183); conditions: fluorescence 635 nm, higher = more signal
[13] = blood-stage malaria parasite viability loss – strain 3D7, DAPI fluorescence, 100 nL, primary screen (AID 1184);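 note: parasites grown inside human red blood cells in medium with human serum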; conditions: P. falciparum 3D7 growth, 3 d, higher = more signal
[14] = biological target: Homeobox protein Hox-A13 (Mus musculus) (UniProt Q62424); experiment: disruptors of Hoxa13 oligonucleotide interaction – biochemical, fluorescence polarization, labeled oligonucleotide, primary screen (AID 1185); conditions: Hoxa13:DNA binding, 15 min, higher = more signal, called active from +8 up or from −8 down
[15] = blockers of DNA damage checkpoint Chk1 activation – imaging, HeLa, hydroxyurea, phospho-Chk1 antibody, percent positive cells, primary screen (AID 1186); conditions: hydroxyurea-induced phospho-Chk1 immunofluorescence imaging, higher = more signal
[16] = blockers of DNA damage checkpoint Chk1 activation – imaging, HeLa, hydroxyurea, phospho-Chk1 nuclear intensity, primary screen (AID 1187); conditions: hydroxyurea-induced phospho-Chk1 immunofluorescence imaging, higher = more signal

Chain of Dihydroorotate dehydrogenase (quinone), mitochondrial (Plasmodium falciparum (isolate 3D7)) (Q08210 whole entry, looked up): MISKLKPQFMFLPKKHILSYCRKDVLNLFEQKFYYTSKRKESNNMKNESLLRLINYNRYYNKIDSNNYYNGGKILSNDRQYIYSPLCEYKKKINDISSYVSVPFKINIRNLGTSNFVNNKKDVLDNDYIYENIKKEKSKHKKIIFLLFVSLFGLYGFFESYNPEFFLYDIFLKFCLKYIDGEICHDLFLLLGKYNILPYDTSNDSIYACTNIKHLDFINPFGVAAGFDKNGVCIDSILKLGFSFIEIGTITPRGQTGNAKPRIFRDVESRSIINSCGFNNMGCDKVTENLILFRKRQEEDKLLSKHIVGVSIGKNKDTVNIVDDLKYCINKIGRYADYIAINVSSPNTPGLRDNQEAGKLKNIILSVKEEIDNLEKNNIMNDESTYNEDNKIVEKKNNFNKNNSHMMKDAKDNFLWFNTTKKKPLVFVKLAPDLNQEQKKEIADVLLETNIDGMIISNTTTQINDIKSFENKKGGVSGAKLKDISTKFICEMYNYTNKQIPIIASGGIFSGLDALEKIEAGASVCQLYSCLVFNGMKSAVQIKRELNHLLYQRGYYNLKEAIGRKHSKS
Chain of E3 ubiquitin-protein ligase XIAP (Homo sapiens) (P98170 whole entry, looked up, the tested form may be a part): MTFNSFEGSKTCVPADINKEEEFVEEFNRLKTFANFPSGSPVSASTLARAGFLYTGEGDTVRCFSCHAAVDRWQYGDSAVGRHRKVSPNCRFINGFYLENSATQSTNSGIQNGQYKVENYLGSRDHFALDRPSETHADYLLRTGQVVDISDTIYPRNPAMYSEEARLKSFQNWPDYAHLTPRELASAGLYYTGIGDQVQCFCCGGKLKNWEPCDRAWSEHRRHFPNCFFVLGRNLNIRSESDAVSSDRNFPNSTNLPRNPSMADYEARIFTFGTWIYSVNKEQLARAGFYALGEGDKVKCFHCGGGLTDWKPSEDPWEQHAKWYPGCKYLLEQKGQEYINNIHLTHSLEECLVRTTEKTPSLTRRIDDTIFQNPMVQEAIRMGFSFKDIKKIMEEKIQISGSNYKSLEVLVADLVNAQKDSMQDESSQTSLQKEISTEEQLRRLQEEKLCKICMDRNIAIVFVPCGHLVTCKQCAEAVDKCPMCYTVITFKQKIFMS
Chain of Homeobox protein Hox-A13 (Mus musculus) (Q62424 whole entry, looked up): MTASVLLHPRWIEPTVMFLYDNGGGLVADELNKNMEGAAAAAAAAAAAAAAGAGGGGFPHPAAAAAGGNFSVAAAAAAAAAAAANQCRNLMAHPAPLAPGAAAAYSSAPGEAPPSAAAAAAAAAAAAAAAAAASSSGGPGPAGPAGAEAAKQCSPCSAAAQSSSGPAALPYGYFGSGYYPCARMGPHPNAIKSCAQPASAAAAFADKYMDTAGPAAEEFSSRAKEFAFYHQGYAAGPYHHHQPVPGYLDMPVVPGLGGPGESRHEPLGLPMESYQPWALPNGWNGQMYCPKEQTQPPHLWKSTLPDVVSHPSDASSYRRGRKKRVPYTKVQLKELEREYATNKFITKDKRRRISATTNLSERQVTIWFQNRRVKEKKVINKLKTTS

SMILES | z-score [1] | z-score [2] | z-score [3] | composite z-score [4] | z-score [5] | z-score [6] | z-score [7] | z-score [8] | z-score [9] | composite z-score [10] | composite z-score [11] | composite z-score [12] | z-score [13] | z-score [14] | z-score [15] | z-score [16]
CS(=O)(=O)CCOC(=O)C1=CC(CCCO)=CC(C2CC2)N(Cc2cc3c(cc2Br)OCO3)C=C1C(=O)OCCS(C)(=O)=O (centres undefined) | 0.0423 | -2.22 (inactive) | -0.134 (inactive) | -1.5 (inactive) | 0.118 (inactive) | 0.37 (inactive) | 1.17 (inactive) | 0.892 (inactive) | -0.0822 | 0.448 | 0.389 (inactive) | -0.111 | -2.58 | -5.51 (inactive) | -1.19 (inactive) | -0.295 (inactive)
NC(=O)[C@@]1(Cc2ccccc2)N=C(c2ccc(OCCCO)cc2)O[C@H]1c1ccccc1 | -0.815 | -1.05 (inactive) | 0.597 (inactive) | 0.842 (inactive) | 0.466 (inactive) | -0.541 (inactive) | 1.54 (inactive) | 0.915 (inactive) | -0.0693 | 0.225 | 1.08 (inactive) | -0.41 | -0.689 | -5.07 (inactive) | -0.18 (inactive) | 0.135 (inactive)
COc1ccc([Si](C)(C)[C@H]2[C@H](CC(=O)N3CCC[C@H]3CO)O[C@@]3(C(=O)N(Cc4cccc(N5CCOC5=O)c4)c4ccccc43)[C@@H]2C)cc1 | 0.22 | -0.338 (inactive) | -0.133 (inactive) | -3.32 (inactive) | -0.249 (inactive) | 0.177 (inactive) | 0.181 (inactive) | -0.109 (inactive) | -0.699 | -0.0839 | 0.991 (inactive) | 0.672 | -1.42 | -4.71 (inactive) | 0.835 (inactive) | 0.936 (inactive)
CCCC(=O)N(CCc1c[nH]c2ccccc12)[C@@H]1CC(C(=O)NCCO)=C[C@H](Oc2c(I)cc(CO)cc2OC)[C@H]1O | 0.627 | -1.22 (inactive) | -0.176 (inactive) | 0.0595 (inactive) | 0.789 (inactive) | 0.152 (inactive) | 0.336 (inactive) | 0.582 (inactive) | 0.114 | -0.222 | -0.131 (inactive) | 0.289 | -0.373 | -7.89 (inactive) | -1.51 (inactive) | -2.68 (inactive)
CCOc1ccc(N2C(=O)CSC2c2cccc([N+](=O)[O-])c2)cc1 (centres undefined) | 0.296 | 0.269 (inactive) | -0.0959 (inactive) | -0.274 (inactive) | -0.0902 (inactive) | 0.791 (inactive) | 0.754 (inactive) | 0.908 (inactive) | -0.0239 | -0.183 | 0.115 (inactive) | 0.193 | 0.268 | -0.0449 (inactive) | -0.139 (inactive) | -0.0398 (inactive)
NC(=O)[C@@H]1[C@H]2C(=O)O[C@H](c3ccccc3)[C@H](c3ccccc3)N2[C@H](c2ccc(O)cc2)[C@@]12C(=O)Nc1ccc(C#CC3=CCCCC3)cc12 | -0.712 | 0.761 (inactive) | -7.46 (inactive) | 1.68 (inactive) | 0.802 (inactive) | 2.07 (inactive) | -0.488 (inactive) | -0.705 (inactive) | -6.39 | -0.0696 | 0.799 (inactive) | 0.619 | -0.303 | -0.487 (inactive) | 0.0025 (inactive) | 0.518 (inactive)
C=CC[C@]1(C(=O)NCc2ccccc2)N=C(c2ccc(OCCCO)cc2)O[C@H]1c1ccccc1CN=[N+]=[N-] | 0.238 | -0.0802 (inactive) | -0.871 (inactive) | 0.548 (inactive) | 1.06 (inactive) | 0.149 (inactive) | -0.0443 (inactive) | -1.25 (inactive) | -0.328 | -0.0322 | -0.274 (inactive) | 0.338 | -2.53 | 0.343 (inactive) | -0.158 (inactive) | -0.402 (inactive)
COc1cc(OC)c(C(O)C2C=CC3C(=O)NC(=O)C3N2Nc2ccccn2)cc1Br (centres undefined) | -0.455 | -0.991 (inactive) | -0.597 (inactive) | 0.412 (inactive) | 1.19 (inactive) | 0.666 (inactive) | -0.0857 (inactive) | -0.512 (inactive) | -0.195 | -0.0525 | 0.654 (inactive) | 0.448 | 0.776 | -1.28 (inactive) | -0.143 (inactive) | -0.266 (inactive)
O=C1C[C@@](C(=O)NCc2ccccc2)(c2ccc([N+](=O)[O-])cc2)[C@@H](c2ccc(CO)cc2)N1CC12CC3CC(CC(C3)C1)C2 | -1.63 | 0.229 (inactive) | -3.64 (inactive) | 0.59 (inactive) | 1.06 (inactive) | 0.87 (inactive) | -0.202 (inactive) | 0.368 (inactive) | -4.75 | 0.0427 | 1.9 (inactive) | 0.733 | -0.83 | -2.75 (inactive) | -0.714 (inactive) | -0.762 (inactive)
